{"source": "PubChem BioAssay AID463173", "about": "(ICCB-Longwood Screening Facility, Harvard Medical School, 2010)", "note": "About 4,300 (8.3%) of roughly 52,000 compounds were called active. The entries come from a sample that favours actives as a whole. Unmarked numbers belong to inactive results. Cut-off read from the data, not from the text of the source: active = survival mostly below about 52% (no sharp cut-off); inactive = mostly above about 56%."}
{"tested_on": "DeltatarO mutant", "assay": "growth inhibition of S. aureus wild type versus tarO mutant, primary screen, teichoic acid synthesis inhibitors, RN4220, OD600 (AID 463173)", "conditions": "OD600, 18 h, stronger effect = lower value, screened at 18.75 µg/mL (by protocol)"}
{"smiles": "COc1cccc(C(=O)Nc2ccc3oc(-c4ccc5ccccc5c4)nc3c2)c1", "survival": "55%"}
{"smiles": "COc1ccc(NCc2nc3ccccc3n2CCOc2ccccc2C)cc1", "survival": "32% (active)"}
{"smiles": "CCC(=O)N(CCC(c1ccccc1)c1ccc2c(c1)OCO2)Cc1ccc(OC(C)C)cc1", "note": "(centres undefined)", "survival": "0% (active)"}
{"smiles": "Cc1ccc(-c2nnc(SCC(=O)NCCC(C)C)nc2-c2ccc(C)cc2)cc1", "survival": "104%"}
{"smiles": "O=C(Nc1ccc2nsnc2c1)C1CC1", "survival": "89%"}
{"smiles": "COc1cccc(CNC(=O)c2nn(C)c3c2CSc2ccccc2-3)c1", "survival": "75%"}
{"smiles": "O=C(Nc1c(-c2ccccc2)nc2ccccn12)c1ccc(Br)cc1", "survival": "31% (active)"}
{"smiles": "Cc1oc(-c2ccc(C(=O)NCc3ccccc3F)cc2)nc1COc1ccccc1", "survival": "77%"}
{"smiles": "Cc1ccc2c(c1C)NC(=O)CC2c1ccc(Cl)cc1Cl", "note": "(centres undefined)", "survival": "4% (active)"}
{"smiles": "COc1ccc(C(=O)Nc2cccc(OCc3cc(=O)n4c5c(sc4n3)CCCC5)c2)cc1OC", "survival": "53%"}
{"smiles": "CCc1nn(CC(=O)N2CCCCC2)c(=O)c2cc3sccc3n12", "survival": "65%"}
{"smiles": "Cc1cc(-c2nc3ncccc3o2)ccc1NC(=O)COc1cc(C)c(Cl)c(C)c1", "survival": "65%"}
{"smiles": "Cc1cccc(CS(=O)(=O)Cc2ccc(C(=O)NCc3ccc(Cl)cc3)o2)c1", "survival": "130%"}
{"smiles": "COc1ccccc1N(CC(=O)Nc1ccccc1C(F)(F)F)S(=O)(=O)c1ccc(C)cc1", "survival": "64%"}
{"smiles": "Cc1ccc(-c2nn(-c3ccccc3)c3[nH]c(=O)c(CNCCN4CCOCC4)cc23)cc1", "survival": "115%"}
{"smiles": "Cc1cc(C)n(CC(C)O)c(=O)c1C#N", "note": "(centres undefined)", "survival": "108%"}
{"smiles": "CCOc1ccc(CNC(=O)C2Cc3ccccc3N2C(=O)CC)cc1OC", "note": "(centres undefined)", "survival": "78%"}
{"smiles": "COC(=O)c1sc2cccc(F)c2c1S(=O)(=O)N1CCN(c2ccc(F)cc2)CC1", "survival": "81%"}
{"smiles": "CC1(C)C(=O)N(CC(=O)Nc2ccc(Cl)cc2)c2ccccc21", "survival": "83%"}
{"smiles": "COc1ccc(C2CC(=O)c3cnc4c(-c5ccccc5)c(C)nn4c3C2)c(OC)c1", "note": "(centres undefined)", "survival": "82%"}
{"smiles": "CCOc1ccc(-n2c(=O)c3c4c(sc3n(Cc3cc(=O)n5cc(Cl)ccc5n3)c2=O)CCC4)cc1", "survival": "64% (active)"}
{"smiles": "Cc1oc(C)c2c(=O)cc(-c3ccc4c(c3)OCO4)cc(OC(=O)c3ccccc3Br)c12", "survival": "106%"}
{"smiles": "CCOc1ccccc1C(=O)Nc1ccc2nc(N(CC)CC)cc(C)c2c1", "survival": "65% (active)"}
{"smiles": "COc1ccc(CCNC(=O)c2c(Nc3ccccc3C)sc(C(=O)c3ccccc3)c2N)cc1OC", "survival": "66%"}
{"smiles": "CCCCOC(=O)c1ccc(NC2=NS(=O)(=O)c3ccccc32)cc1", "survival": "66%"}
{"smiles": "COc1cc(OC)c(N(C)C(=O)Cn2ncc3c([nH]c4ccccc43)c2=O)cc1Cl", "survival": "91%"}
{"smiles": "CC1CCC(NC(=O)c2ccc3c(c2)N(Cc2ccccc2)C(=O)c2ccccc2S3(=O)=O)CC1", "note": "(centres undefined)", "survival": "115%"}
{"smiles": "CCC1CN(C(=O)NCc2ccc(F)cc2)c2cc(Cl)ccc2O1", "note": "(centres undefined)", "survival": "39% (active)"}
{"smiles": "COc1ccc(CC(=O)N2CC(=O)Nc3ccc(Br)cc3C2c2ccc(F)cc2)cc1OC", "note": "(centres undefined)", "survival": "175%"}
{"smiles": "COc1ccc(-n2c(SCc3nc(-c4ccc(Cl)cc4)no3)nnc2-c2ccncc2)cc1", "survival": "49% (active)"}
{"smiles": "CCCCOc1ccc(C(=O)Nc2sc3c(c2C(=O)OCC)CCCCC3)cc1", "survival": "50%"}
{"smiles": "Cc1ccc2ncc3c(-c4ccc(F)cc4)nn(CC(=O)Nc4ccccc4C)c3c2c1", "survival": "101%"}
{"smiles": "CC1CCN(C(=O)Cn2cc(SCc3ccccc3)c3ccccc32)CC1", "survival": "46%"}
{"smiles": "Cc1ccc(CCNc2nc3c(S(=O)(=O)c4ccc(C)cc4)nnn3c3ccsc23)cc1", "survival": "108%"}
{"smiles": "CCOC(=O)CC(NC(=O)CCc1c(C)nc2ncnn2c1C)c1ccc(OC(C)C)cc1", "note": "(centres undefined)", "survival": "114%"}
{"smiles": "CCc1nc2cccnc2n1-c1ccc(CC(=O)Nc2ccc(C)cc2)cc1", "survival": "78%"}
{"smiles": "Fc1ccc(-c2nc(-c3cccs3)c(-c3cccs3)[nH]2)cc1", "survival": "64%"}
{"smiles": "CCC(C(=O)OC(C)C)n1cnc2sc3c(c2c1=O)CCC(C)C3", "note": "(centres undefined)", "survival": "93%"}
{"smiles": "COc1cc(NC(=O)c2noc3c2CC(C)CC3)c(OC)cc1Cl", "note": "(centres undefined)", "survival": "69%"}
{"smiles": "COc1ccc(/C=C(\\C#N)c2nc3ccccc3c(=O)[nH]2)cc1OC", "survival": "86%"}
{"smiles": "O=C(COc1ccc2ccccc2c1)NC1CC(=O)N(c2ccc(F)cc2)C1", "note": "(centres undefined)", "survival": "69%"}
{"smiles": "COC(=O)c1ccc(NC(=O)CSc2nc3ccc(OC)cc3[nH]2)cc1", "survival": "184%"}
{"smiles": "CCCOc1ccc(-c2cc(C(F)(F)F)c(C#N)c(SCCC(=O)O)n2)cc1", "survival": "29% (active)"}
{"smiles": "CCS(=O)(=O)N1CCN(Cc2ccccc2)CC1", "survival": "72%"}
{"smiles": "CCOC(=O)c1cc2c(=O)n3ccccc3nc2n(CCCOC)c1=NC(=O)c1c(-c2c(F)cccc2Cl)noc1C", "survival": "54%"}
{"smiles": "O=C1CC(C(=O)NCc2ccco2)C2(CCCCC2)O1", "note": "(centres undefined)", "survival": "85%"}
{"smiles": "COc1ccc(CCNC(=O)CCCn2c(=O)c3ccccc3n(CC(=O)Nc3cc(Cl)ccc3C)c2=O)cc1OC", "survival": "69%"}
{"smiles": "Cc1ccc(Cn2c(CNS(=O)(=O)c3ccc(F)c(Cl)c3)nc3cccnc32)cc1", "survival": "126%"}
{"smiles": "CC1CCN(S(=O)(=O)c2ccc3c(c2)N(CC(=O)NCC(C)c2ccccc2)C(=O)CO3)CC1", "note": "(centres undefined)", "survival": "64%"}
{"smiles": "CCOc1ccc(NC(=O)c2cnn(-c3ccccc3)c2-n2cccc2)cc1", "survival": "71%"}
{"smiles": "CCc1ccc(OCC(=O)N(Cc2ccc(C)cc2)Cc2ccco2)cc1", "survival": "91%"}
{"smiles": "COc1ccccc1OC(C)C(=O)Nc1cccc(-c2nc3ccccc3o2)c1", "note": "(centres undefined)", "survival": "18% (active)"}
{"smiles": "Cc1nn(CCC(=O)Nc2cccc(C#N)c2)c(C)c1S(=O)(=O)N1CCC(C)CC1", "survival": "89%"}
{"smiles": "CCOC(=O)c1cc(OC(=O)c2cccc(C)c2)n(-c2ccccc2)n1", "survival": "59%"}
{"smiles": "COc1cccc(NS(=O)(=O)c2ccc3c(c2)[C@H]2C=CC[C@H]2[C@@H](c2ccccc2Cl)N3)c1", "survival": "163%"}
{"smiles": "CCc1cccc(C)c1NC(=O)C1CCN(S(=O)(=O)Cc2ccccc2)CC1", "survival": "84%"}
{"smiles": "CCOc1ccc(C(=O)Nc2nnc(S(=O)(=O)N(CC)c3ccccc3C)s2)cc1", "survival": "44% (active)"}
{"smiles": "C#CCn1c(O)c(N=NC(=O)c2ccccc2-n2cccc2)c2ccccc21", "survival": "60%"}
{"smiles": "Cc1ccc(CCNC(=O)c2ccc(CS(=O)(=O)Cc3ccc(Cl)cc3)o2)cc1", "survival": "84%"}
{"smiles": "CN(Cc1ccccc1)C(=O)CSc1nnc(-c2cccc(Cl)c2)o1", "survival": "85%"}
{"smiles": "COc1ccc(-c2noc(CSc3nnc(-c4ccncc4)n3-c3ccccc3)n2)cc1", "survival": "70%"}
{"smiles": "Cc1ccc(N(CC(=O)N2CCN(c3cccc(C)c3C)CC2)S(=O)(=O)c2c(C)nn(C)c2C)cc1", "survival": "75%"}
{"smiles": "Cc1ccc(C)c(N2CCN(C(=O)c3cc4cc5ccc(C)cc5nc4s3)CC2)c1", "survival": "95%"}
{"smiles": "Cc1cc(C)c(S(=O)(=O)Nc2ccc3oc(C)c(C(=O)OC(C)C)c3c2)cc1C", "survival": "48% (active)"}
{"smiles": "CCn1c(C(=O)Nc2ccccc2C(=O)OC)cc2sc(Cl)cc21", "survival": "31% (active)"}
{"smiles": "CCOC(=O)c1c(NC(=O)c2ccc(OC)cc2)sc2c1CCCCC2", "survival": "2% (active)"}
{"smiles": "COc1cc(SC)ccc1C(=O)N1CCn2c3c(c4cc(C)ccc42)CCCC31", "note": "(centres undefined)", "survival": "70%"}
{"smiles": "O=C(NCCc1ccccc1)c1ccc(Cn2c(=O)c3cccn3c3cccnc32)cc1", "survival": "51%"}
{"smiles": "COc1ccc(CNC(=O)Cn2nc(N3CCN(c4ccccc4)CC3)ccc2=O)c(OC)c1", "survival": "-2% (active)"}
{"smiles": "CCc1nc2ccccc2n2c(-c3ccccc3)c3c(=O)n(C)c(=O)n(C)c3c12", "survival": "75%"}
{"smiles": "O=C(NCc1ccc2c(c1)CCN2C(=O)c1ccc(Cl)cc1)c1ccco1", "survival": "80%"}
{"smiles": "CC(C)OC(=O)c1cc2c(ccn2C)n1CCC#N", "survival": "96%"}
{"smiles": "CSc1ccc(CNC(=O)c2ccc3c(c2)N(C)C(=O)C2CCCCN32)cc1", "note": "(centres undefined)", "survival": "92%"}
{"smiles": "COc1ccc(NC(=O)Cn2c(=O)n(Cc3nc(-c4ccccc4)no3)c(=O)c3cc4c(cc32)OCO4)c(OC)c1", "survival": "94%"}
{"smiles": "CCOc1cc(-c2nc(-c3ccc(-c4ccc(C)cc4)nc3OC)no2)cc(OCC)c1OCC", "survival": "69% (active)"}
{"smiles": "CCn1nc(C)c(CCN(C)C(=O)Nc2cc(OC)c(OC)c(OC)c2)c1C", "survival": "89%"}
{"smiles": "Cc1nc2ccccc2c2nc(N)nn12", "survival": "85%"}
{"smiles": "CCOC(=O)c1c(NC(=O)COc2cccc(C(F)(F)F)c2)sc2c1CCC(C)C2", "note": "(centres undefined)", "survival": "68%"}
{"smiles": "CCOC(=O)c1ccc(NC(=O)CSc2ccc(-c3sc(C)nc3C)nn2)cc1", "survival": "37% (active)"}
{"smiles": "O=C(Nc1ccccc1C(=O)N1CCOCC1)C1COc2ccccc2O1", "note": "(centres undefined)", "survival": "95%"}
{"smiles": "O=C(Nc1ccc(F)cc1)Nc1csc2c1CCCC2", "survival": "4% (active)"}
{"smiles": "Cc1ccc(C(=O)Nc2cc(-c3nc4cc(Cl)ccc4o3)ccc2C)c(C)c1", "survival": "85%"}
{"smiles": "Cc1ccc(CN2c3ccccc3-c3nc(SCC(=O)NCc4ccccc4)ncc3S2(=O)=O)cc1", "survival": "17% (active)"}
{"smiles": "COc1ccc(NC(=O)Cn2c(C)cc3ccccc3c2=O)c(OC)c1", "survival": "59%"}
{"smiles": "O=C(Nc1cccc(NC(=O)c2ccccc2F)c1)c1ccccc1", "survival": "77%"}
{"smiles": "Cc1ncc(CO)c2c1Oc1nc(-c3ccc(Cl)cc3)nc(SCC(=O)N3CCCCC3)c1C2", "survival": "48% (active)"}
{"smiles": "Cc1c(Cl)cccc1-n1ncc(C(=O)N2CCOCC2)c1C1CCN(C(=O)OC(C)(C)C)CC1", "survival": "103%"}
{"smiles": "CCN(CC)S(=O)(=O)c1ccc2c(c1)N(CC(=O)Nc1c(C)cccc1C)C(=O)C1CCCN21", "note": "(centres undefined)", "survival": "89%"}
{"smiles": "Cc1ccc(-n2c(=O)cc(N3CCN(c4ccccc4Cl)CC3)[nH]c2=O)cc1", "survival": "25% (active)"}
{"smiles": "COc1cccc(NC(=O)C2CCCN2S(=O)(=O)c2ccc3nc(-c4ccccc4)[nH]c3c2)c1", "note": "(centres undefined)", "survival": "44% (active)"}
{"smiles": "CCc1ccc(-n2c(=O)c3cccnc3n2CC(=O)NCc2ccc(F)cc2)cc1", "survival": "94%"}
{"smiles": "COc1ccc(Cn2c(CNS(=O)(=O)c3ccc(C)c(C)c3)nc3cccnc32)cc1", "survival": "17% (active)"}
{"smiles": "Cc1ccc(C(=O)c2oc3ccccc3c2NC(=O)Cc2coc3c(C)c(C)ccc23)cc1", "survival": "54%"}
{"smiles": "CC(=O)Nc1cccc(NC(=O)C(=O)NCCc2csc3nc(-c4ccccc4F)nn23)c1", "survival": "64%"}
